From PubChem BioAssay (Tox21)
Values without a mark were called inactive. The source made the active and inactive calls. Calls come from the whole dose curve; as a rule, active = well fitted curve in the direction sought with a large enough effect in the repeat runs; inconclusive = weak or mixed curves; inactive = flat fitted curve, though single readings scatter.

Experiment: qHTS assay to test for compound auto fluorescence at 590 nm (red) in HepG2 cell free culture (AID 720684)
Details: cell-free medium autofluorescence, red 540/590 nm; series mostly up to 91.3 µM; fluorescence, % of Rose Bengal: at the top concentration
Text: U.S. Tox21 Program National Center for Advancing Translational Sciences [NCATS] NIH Chemical Genomics Center [NCGC] U.S. Environmental Protection Agency [EPA] National Institutes of Environmental Health Sciences [NIEHS] National Toxicology Program [NTP] U.S. Food and Drug Administration [FDA] Tox21 Assay Overview: Compound auto fluorescence often interferes with screening of the compound library against various biological targets and signaling pathways. Some of these compounds may have fluorophoric properties. Such properties may interfere with the assay outputs resulting in false positives and/or negatives. To decrease such complications and ensure the compound activities are relevant in terms of biological response, the Tox21 10K compound library was screened for auto fluorescence. From the fluorophores used as reporter signals in our screening assays, the auto fluorescence equivalencies of compounds against three fluorophores have been evaluated: Triamterene, Fluorescein and Rose Bengal sodium for blue, green and red fluorescence, respectively. The fluorescence intensities were measured using Excitation/Emission wavelengths at 405/460nm, 485/535nm and 540/590nm for blue, green and red labels, respectively. This assay includes the red fluorescence data.
Tox21 Assay Protocol Summary: 5 uL of culture medium (MEM containing 10% FBS) per well was dispensed into black wall/clear bottom 1536-well plates using a Multidrop Combi Dispenser (ThermoFisher Scientific, Waltham, MA). After 23 nL compound or DMSO vehicle was transferred into assay plate by a pintool work station (Kalypsys, San Diego, CA), fluorescence intensities in the assay plates were measured by an Envision (PerkinElmer, Shelton, CT) plate reader using three labels for measuring blue, green and red fluorescence at […] 460, 535 and 590nm respectively.
% is set by controls: 0 for no effect and ±100 for the full control effect.

Row | Structure (SMILES) | fluorescence, % of Rose Bengal | outcome
1 | O=C(CO)[C@@H](O)[C@H](O)[C@@H](O)CO | 0.0953% [at 46 µM] | 
2 | CC(C)C[C@@H](N)C(=O)O | -0.0892% [at 46 µM] | 
3 | CC1=C(C/C=C(\C)CCC[C@H](C)CCC[C@H](C)CCCC(C)C)C(=O)c2ccccc2C1=O | 0.0125% [at 46 µM] | 
4 | CCCCc1nc(Cl)c(CO)n1Cc1ccc(-c2ccccc2-c2nn[nH]n2)cc1 | -0.23% [at 46 µM] | 
5 | CC(=O)OCC(=O)[C@@]1(O)[C@H](C)C[C@H]2[C@@H]3CCC4=CC(=O)C=C[C@]4(C)[C@@]3(F)[C@@H](O)C[C@@]21C |  | inactive
6 | CC(C)[C@H]1CC[C@@H](C)CC1=O | 0.0406% | 
7 | FB(F)F | 0.0127% [at 95.7 µM] | 
8 | CCCC[N+](C)(CCCC)CCCC | -0.252% | 
9 | NC(=O)N1c2ccccc2CC(=O)c2ccccc21 | -0.376% [at 46 µM] | 
10 | CN(C)[C@@H]1C(=O)C(C(=O)NCN2CCCC2)=C(O)[C@@]2(O)C(=O)C3=C(O)c4c(O)cccc4[C@@](C)(O)C3C[C@@H]12 (stereo not given in full) |  | inactive
11 | NC(N)=NCCN1CCCCCCC1 | -0.0563% [at 18.6 µM] | 
12 | CCN[C@@H]1C[C@H](N)[C@@H](OC2OC(CN)=CCC2N)[C@H](O)[C@H]1O[C@H]1OC[C@](C)(O)[C@H](NC)[C@H]1O (stereo not given in full) | -0.0067% [at 46 µM] | 
13 | C1CCC2(CCCCO2)OC1 | 0.257% | 
14 | CCN(CC#N)c1cccc(C)c1 | -0.134% | 
15 | CC1=CCC(O)(C(C)C)CC1 (stereo not given) | -0.0212% | 
16 | C[C@H]1C[C@H]2[C@@H]3CCC4=CC(=O)C=C[C@]4(C)[C@H]3C(=O)C[C@]2(C)[C@@]1(O)C(=O)CO | 0.0314% [at 46 µM] | 
17 | CN(C)C(=O)Oc1ccc[n+](C)c1 | 0.0045% [at 46 µM] | 
18 | O=C(c1ccccc1)C1(O)CCCCC1 | 0.0454% | 
19 | O=S(=O)(O)c1cccc(S(=O)(=O)O)c1 | -0.0162% | 
20 | CO[C@@]1(NC(=O)C(C(=O)O)c2ccc(O)cc2)C(=O)N2C(C(=O)O)=C(CSc3nnnn3C)CO[C@@H]21 (stereo not given in full) | -0.105% [at 18.6 µM] | 

Row | Structure (SMILES) | fluorescence, % of Rose Bengal | outcome
21 | C=COCC1CCC(COC=C)CC1 (stereo not given) | 0.165% | 
22 | CC1(C)OC[C@@H](COC(=O)CCc2ccc(OC[C@@H](O)CNCCNC(=O)N3CCOCC3)cc2)O1 |  | inactive
23 | CCCCCC(C)N (stereo not given) | -0.116% [at 46 µM] | 
24 | CCN(Cc1ccccc1)c1ccccc1 | -0.131% | 
25 | CCC1C(=O)OCC1Cc1cncn1C (stereo not given) | -0.307% [at 46 µM] | 
26 | CCO[Si](OCC)(OCC)c1ccccc1 | -0.0998% | 
27 | NS(=O)(=O)Cc1noc2ccccc12 | 0.682% [at 46 µM] | 
28 | CCN1CCOCC1 | -0.444% | 
29 | CC(CO)(CO)[N+](=O)[O-] | 0.0801% | 
30 | O=C(O)Cc1csc(-c2ccc(Cl)cc2)n1 | -0.0591% [at 46 µM] | 
31 | CCCCCC(=O)OCCc1ccccc1 | -0.0026% | 
32 | C[C@@H]1CCC[C@H](C)N1 | 0.0262% [at 18.6 µM] | 
33 | CC1=CC(=O)[C@H]2C[C@@H]1C2(C)C | -0.0403% | 
34 | CC(C)NNC(=O)c1ccncc1 | -0.162% [at 46 µM] | 
35 | CCCCOC(=O)CCC(C)=O | 0.0254% | 
36 | CC[N+](C)(CC)CCOC(=O)C1c2ccccc2Oc2ccccc21 | 0.0313% [at 46 µM] | 
37 | COC(=O)Nc1ccc(Cl)c(Cl)c1 | -0.0159% | 
38 | CCOc1ccccc1OCC | 0.0214% | 
39 | c1ccc2sc(SN3CCOCC3)nc2c1 | 0.077% [at 46 µM] | 
40 | C[C@H]1[C@H](NC(=O)/C(=N/OC(C)(C)C(=O)O)c2csc(N)n2)C(=O)N1S(=O)(=O)O (stereo in doubt) | 0.467% [at 18.6 µM] | 
